Experimental data taken from PubChem BioAssay (Tox21).
Inconclusive results are not listed. Activity calls are given as the source filed them. Unless noted, calls follow the shape of the dose curve; as a rule, active = well fitted curve in the direction sought with a large enough effect in the repeat runs; inconclusive = weak or mixed curves; inactive = no such curve, though single readings can be large; an effect the other way counts as inactive or inconclusive.

Legend:
[1] = qHTS assay for small molecule agonists of the p53 signaling pathway (AID 651631; calls by dose curve; also: nearly all actives have a fitted effect of over 15% in size)
Method in brief: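 Quantitative high-throughput format: 4,000 p53RE-bla HCT-116 cells/well, 5 h pre-incubation, 16 h compound exposure at 37 °C, 2 h room-temperature substrate step, fluorescence intensity measured.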

[2] = qHTS assay for small molecules that induce genotoxicity in human embryonic kidney cells expressing luciferase-tagged ATAD5 (AID 651632); also: nearly all actives have a fitted effect of over 15% in size
Method in brief: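 Increased luciferase signal from ATAD5-tagged reporter cells indicates DNA-damage-driven ATAD5 induction. HEK293T cells are treated for 16 hr at 37C before detection with Amplite.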

[3] = qHTS assay for small molecule agonists of the p53 signaling pathway - cell viability (AID 651633; calls by dose curve;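 also: p53RE-bla HCT reporter cells with a stable beta-lactamase p53 reporter; series mostly up to about 83 µM; nearly all actives have a fitted effect of over 30% in size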)
Method in brief: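 Viability counter-read: CellTiter-Glo luminescence (30 min, room temperature) in the same p53RE-bla plates. These plates had been exposed to compounds for 16 h at 37 C.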

[4] = qHTS assay for small molecules that induce genotoxicity in human embryonic kidney cells expressing luciferase-tagged ATAD5 - cell viability (AID 651634; calls by dose curve; also: nearly all actives have a fitted effect of over 25% in size)
Method in brief: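 Cytotoxicity counterscreen in HEK293T cells bearing an ATAD5-luciferase reporter: live-cell protease activity measured by CellTiter-Fluor fluorescence after 15.5 hr compound exposure.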

[5] = qHTS assay for small molecule disruptors of the mitochondrial membrane potential - cell viability (AID 720634; calls by dose curve;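 also: human HepG2 liver cancer cells; series mostly up to about 83 µM; nearly all actives have a fitted effect of over 20% in size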)
Method in brief: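 After overnight attachment at 37 C, HepG2 cells received compound or DMSO vehicle for 1 hr. Viability is then taken from ATP-driven luminescence following a 30 min room-temperature CellTiter-Glo step.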

[6] = qHTS assay to test for compound auto fluorescence at 590 nm (red) in HepG2 cells (AID 720674)
Method in brief: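 Red autofluorescence (Ex/Em 540/590 nm, Rose Bengal sodium equivalents) was measured in HepG2 cells, 2,000 per well in MEM plus 10% FBS, plated overnight at 37 C. Readings were taken 1 hr after adding 23 nL compound or DMSO, at 37 C and 5% CO2.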

[7] = qHTS assay to test for compound auto fluorescence at 460 nm (blue) in HEK293 cells (AID 720678)
Method in brief: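 Blue-channel (Ex/Em 405/460 nm) intensity measured in HEK293 cultures after overnight compound exposure at 37C; signal expressed relative to triamterene. Cells plated 2,000 per well in 10% dialyzed FBS medium and allowed 4-5 hr to attach.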

[8] = qHTS assay to test for compound auto fluorescence at 590 nm (red) in HEK293 cells (AID 720679)
Method in brief: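 Red-channel autofluorescence (Ex/Em 540/590 nm; Rose Bengal sodium reference) was measured after overnight 37C, 5% CO2 exposure of attached HEK293 cells, 2,000 per well in medium with 10% dialyzed FBS.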

[9] = qHTS assay for small molecule disruptors of the mitochondrial membrane potential (AID 720635); also: potency is read from the fitted curve at half-maximal effect
Method in brief: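 Mitochondrial membrane potential tracked with Mito-MPS dye, red aggregates (ex 540/em 590 nm) against green monomers (ex 490/em 535 nm). Compound treatment 1 hr at 37C, dye 30 min in HepG2.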

[10] = qHTS assay to test for compound auto fluorescence at 535 nm (green) in HepG2 cells (AID 720675)
% is scaled to controls: 0 for no effect and ±100 for the full control effect.

CC1COc2ccccc2N1 (configuration not stated)
inactive: outcome [1] | Potency [2] | outcome [3] | Potency [4] | outcome [5] | outcome [6] | outcome [7] | outcome [8]

CCCCCCOC(=O)CC
inactive: outcome [1] | Potency [2] | Potency [4] | outcome [5] | Potency [9] | outcome [6] | outcome [7] | outcome [8]

FC(F)(F)c1ccccc1-n1ccnc1
inactive: outcome [1] | outcome [3] | Potency [4] | outcome [5] | Potency [9] | outcome [6] | outcome [10] | outcome [7] | outcome [8]

CC(N)C(=O)OC(C)(C)Cc1ccc(Cl)cc1 (configuration not stated)
inactive: outcome [1] | Potency [2] | Potency [4] | outcome [5] | outcome [6] | outcome [7] | outcome [8]

O=C(CS(=O)Cc1ccco1)NC/C=C\COc1cc(CN2CCCCC2)ccn1 (configuration not stated)
inactive: outcome [1] | outcome [3] | Potency [4] | Potency [9] | outcome [6] | outcome [10] | outcome [7] | outcome [8]

C#CC(C)N(C)C(=O)Nc1ccc(Cl)cc1 (configuration not stated)
inactive: outcome [1] | Potency [2] | Potency [4] | outcome [6] | outcome [10] | outcome [7] | outcome [8]

C=Cc1ccccn1
inactive: outcome [1] | outcome [3] | Potency [4] | outcome [5] | Potency [9] | outcome [6] | outcome [7] | outcome [8]

CCCC(=O)C(C)=O
inactive: outcome [1] | outcome [3] | Potency [4] | outcome [6] | outcome [10] | outcome [7] | outcome [8]

CNS(=O)(=O)CCc1ccc2[nH]cc(C3CCN(C)CC3)c2c1
inactive: outcome [1] | Potency [2] | Potency [4] | outcome [5] | outcome [6] | outcome [7]

Cc1cc(NC(=O)C2=C(O)c3ccccc3S(=O)(=O)N2C)no1
inactive: outcome [1] | Potency [4] | outcome [5] | outcome [6] | outcome [10] | outcome [7] | outcome [8]
active: Potency [9] 2.66 µM

O=C(OCC1(COC(=O)c2cccnc2)CCCC(COC(=O)c2cccnc2)(COC(=O)c2cccnc2)C1O)c1cccnc1
inactive: outcome [1] | outcome [3] | Potency [4] | outcome [5] | Potency [9] | outcome [6] | outcome [10] | outcome [7] | outcome [8]

CC(COC(C)(C)C)OCCCO (configuration not stated)
inactive: outcome [1] | outcome [3] | Potency [4] | outcome [5] | Potency [9] | outcome [6] | outcome [7] | outcome [8]

O=S(O)(O)=S
inactive: activation [1] -6.63% [at 8.3 µM] | activation [2] 2.28% [at 8.08 µM] | activity, negative = cytotoxicity [4] -2.41% [at 8.08 µM] | activity change, negative = cytotoxicity [5] 11.6% [at 8.08 µM] | fluorescence, relative to Rose Bengal [6] -0.423% [at 3.72 µM] | fluorescence, % of fluorescein control [10] 0.0128% [at 3.72 µM] | fluorescence, % of triamterene [7] -0.0172% [at 3.72 µM] | fluorescence, % of fluorescent control [8] 0.178% [at 3.72 µM]

NCCS
inactive: outcome [1] | Potency [4] | outcome [5] | Potency [9] | outcome [6] | outcome [10] | outcome [7] | outcome [8]

CC(C)=CCOC(=O)c1ccccc1
inactive: outcome [1] | Potency [2] | Potency [4] | outcome [6] | outcome [10] | outcome [7] | outcome [8]

CC(C)NCC(O)COc1cccc2[nH]ccc12 (configuration not stated)
inactive: outcome [1] | outcome [3] | outcome [5] | Potency [9] | outcome [6] | outcome [7] | outcome [8]

N[C@@H](CCC(=O)Nc1ccc([N+](=O)[O-])cc1)C(=O)O
inactive: outcome [1] | Potency [2] | Potency [4] | outcome [6] | outcome [10] | outcome [7] | outcome [8]

C=CC(OCC)OCC
inactive: outcome [1] | outcome [3] | Potency [4] | outcome [5] | outcome [6] | outcome [10] | outcome [7] | outcome [8]

BrCCCCCBr
inactive: outcome [1] | outcome [3] | Potency [4] | outcome [5] | outcome [6] | outcome [10] | outcome [7]

NC(CO)C(=O)NNCc1ccc(O)c(O)c1O (configuration not stated)
inactive: outcome [1] | Potency [2] | Potency [4] | outcome [5] | outcome [6] | outcome [7] | outcome [8]

C[C@H](N)[C@H](O)c1cccc(O)c1
inactive: outcome [1] | outcome [3] | Potency [4] | outcome [5] | fluorescence, relative to Rose Bengal [6] 0.285% [at 18.6 µM] | fluorescence, % of fluorescein control [10] 0.0051% [at 18.6 µM] | fluorescence, % of triamterene [7] 2.14% [at 18.6 µM] | fluorescence, % of fluorescent control [8] -0.0013% [at 18.6 µM]

CC(C)(C)NC(N)=O
inactive: outcome [1] | Potency [2] | Potency [4] | outcome [6] | outcome [10] | outcome [7] | outcome [8]

COc1cc(NS(=O)(=O)c2ccc(N)cc2)nc(OC)n1
inactive: outcome [1] | Potency [2] | Potency [4] | outcome [5] | Potency [9] | fluorescence, relative to Rose Bengal [6] -0.297% [at 18.6 µM] | fluorescence, % of fluorescein control [10] -0.149% [at 18.6 µM] | fluorescence, % of triamterene [7] 0.216% [at 18.6 µM] | fluorescence, % of fluorescent control [8] -0.0598% [at 18.6 µM]

CCOC(=O)c1ccc(OC(=O)CCCCCN=C(N)N)cc1
inactive: outcome [1] | Potency [2] | Potency [4] | outcome [5] | Potency [9] | fluorescence, relative to Rose Bengal [6] -0.309% [at 18.6 µM] | fluorescence, % of fluorescein control [10] 0.0329% [at 18.6 µM] | fluorescence, % of triamterene [7] -0.0421% [at 18.6 µM] | fluorescence, % of fluorescent control [8] 0.895% [at 18.6 µM]

COC(=O)c1ccccc1C(=O)c1ccc(OCCN2CCCCC2)cc1
inactive: outcome [1] | Potency [2] | Potency [4] | Potency [9] | outcome [6] | outcome [10] | outcome [7]
